Screening data (PubChem)
Compounds with a hit are over-represented: about 4.7% of the library has one in this group of screens.
D1 ag – activates the human D1 dopamine receptor | P21728 | HEK293 T-REx D1 cells, calcium flux, agonist mode | activation, % at 2 µM | hit rate 1% among 360,000; further: 0% is about no effect
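Inducible HEK293 T-REx D1 cells, force-coupled to calcium signalling, were plated at 4000 cells/well with tetracycline and held overnight at 30 C. After no-wash calcium dye loading, compound-evoked calcium rise over 180 s flagged agonists.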
TRHR PAM – allosterically enhances the human TRH receptor; AID 493056; enhancement, % at 2 µM; TRHR cells, fluo-8 calcium fluorescence, EC20 TRH enhancement; hit rate 0.66% among 360,000; P34981; in the data active means enhancement above about 30%; further: 0% is about no effect
Target sequence (P34981 whole entry, looked up): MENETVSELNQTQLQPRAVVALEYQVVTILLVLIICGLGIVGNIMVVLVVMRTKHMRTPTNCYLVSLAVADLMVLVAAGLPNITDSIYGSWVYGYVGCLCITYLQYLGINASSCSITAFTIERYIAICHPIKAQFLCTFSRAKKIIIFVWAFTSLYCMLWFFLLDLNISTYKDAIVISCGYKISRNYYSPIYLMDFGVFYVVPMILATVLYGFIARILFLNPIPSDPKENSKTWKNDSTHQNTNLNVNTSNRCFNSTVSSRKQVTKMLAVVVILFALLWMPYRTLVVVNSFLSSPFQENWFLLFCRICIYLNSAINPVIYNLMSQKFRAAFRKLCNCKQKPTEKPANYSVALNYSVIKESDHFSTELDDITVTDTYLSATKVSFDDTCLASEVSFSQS
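Enhancer read-out: after compound pinning and an initial kinetic agonist-mode read, an EC20 of TRH (10 nM final) was injected and fluo-8 calcium signal (Ex 480/Em 530) followed at 1 s/cycle for 100 cycles in TRHR-expressing cells.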
TRHR ag – activates the human TRH receptor. TRHR cells, calcium flux fluo-8, FDSS agonist mode. activation, % at 2 µM. hit rate 0.18% among 360,000. AID 493084; further: 0% is about no effect
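Read-out: compound-evoked intracellular calcium rise in TRHR cells, fluo-8 dye, kinetic FDSS fluorescence at 1 s/cycle following a 10-cycle baseline. Cells cultured overnight before dye loading (30 min–1.5 h, RT).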
D1 antag – antagonists of human D1 dopamine receptor; P21728; HEK293 TREx D1 cells, calcium flux, dopamine EC80; active compounds read low; activity change, negative = inhibition, % at 10 µM; hit rate 3.2% among 360,000; AID 504652; in the data active means activity change below about -30%; further: on the % scale 0 is the no-effect control and ±100 the full control effect
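After overnight tetracycline induction at 30 C, force-coupled D1 HEK293 cells took up a no-wash calcium dye at room temperature. Compounds were added and monitored 180 s, and the response to EC80 dopamine was then recorded.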
D1 potentiator – human D1 dopamine receptor positive modulation; P21728; HEK293 TREx D1 cells, calcium flux, dopamine EC20 potentiation; potentiation, % at 10 µM; hit rate 0.036% among 360,000; in the data active means potentiation above about 30%; further: 0% is about no effect
The depositor's hits bear a star; · = no result given; ! = a repeat was not active. Unless noted, no stated cut-off is given here; in the data, active means activation above about 30%; inactive means the rest.

SMILES | D1 ag | TRHR PAM | TRHR ag | D1 antag | D1 potentiator
COC(=O)c1ccc(CNC(=O)c2ccc3c(c2)S(=O)(=O)N=C2CCCCCN23)cc1 | 0 | -12 | 0 | 0 | 2
Cc1ccccc1OCC(=O)Nc1ccc2c(c1)Cc1ccccc1-2 | 6 | 5 | -1 | -24 | -2
COc1cccc2cc(C(C)=O)c(=O)oc12 | 1 | 7 | 1 | -23 | -1
Cc1ccc2c(CC(=O)N(Cc3ccc(N(C)C)cc3)Cc3ccco3)coc2c1C | -1 | 1 | 0 | 0 | 3
O=C(O)C(Sc1ccncn1)c1ccccc1 (configuration not stated) | 1 | 2 | 0 | -35* | 2
CCC(=O)N1c2ccccc2C(C)(c2ccccc2)CC1(C)C (configuration not stated) | -1 | -11 | 4 | 11 | 0
CCCOc1ccc(/C=C2\SC(=S)N(CC3CCCO3)C2=O)cc1 (configuration not stated) | 8 | -4 | 1 | 1 | -3
COc1cc(-c2nc3ccc(C)cn3c2Nc2ccc(Cl)cc2)ccc1O | 2 | -1 | -1 | -5 | -1
Cc1ccc(NS(=O)(=O)c2ccc(-c3cc(C)no3)cc2)c(C)c1 | 9 | 1 | 1 | -15 | -2
Cc1nc2sccn2c(=O)c1S(=O)(=O)NCc1ccccc1Cl | 2 | 2 | 1 | 8 | -4
COc1cccc2cc(C(=O)NCc3ccccn3)c(=O)oc12 | 0 | -7 | 0 | -49* | -3
CCCCOC(=O)c1ccc(NC(=O)c2sc3nc(C)cc(C)c3c2N)cc1 | -1 | 11 | -1 | -5 | 0
COc1ccccc1CNc1cc(-c2ccccc2)nc2nncn12 | -1 | -1 | -3 | -2 | -1
Cc1ccc(N(C)S(=O)(=O)c2ccc(-c3cnc(C4CC4)o3)cc2)cc1 | 13 | 5 | 1 | -32*! | -3
COc1ccc(/C=C2\CCc3c2nc2ccccc2c3C(=O)O)cc1OC | 2 | 4 | 2 | 22 | -2
O=C(NCc1ccccc1F)C1CCCN(c2cnccn2)C1 (configuration not stated) | 2 | 2 | -1 | -35* | 0
CC(C)(C)c1ccc(/C=C/C(=O)Nc2ccc(S(N)(=O)=O)cc2)cc1 | 33* | 8 | -1 | -14 | -2
CCc1ccc(/C=N/n2c(COc3ccccc3)n[nH]c2=S)cc1 | 61* | -21 | -1 | -5 | -4
O=C(Nc1ccc(NC(=O)c2ccco2)cc1)c1ccco1 | 0 | 31* | 1 | -2 | 2
CCOC(=O)CC1=C(C(=O)OCC)C(c2cccnc2)C(C#N)=C(N)O1 (configuration not stated) | 1 | 33* | 0 | 9 | -6
O=C(Nc1ccc(F)cc1)c1cc(S(=O)(=O)N2CCOCC2)cs1 | 2 | 2 | -1 | -61* | 0
N#Cc1c(Cl)nc(SCc2ccccc2)nc1-c1ccccc1 | 2 | 3 | 0 | -32* | -6
CCOC(=O)c1ccc(-c2ccc(/C=C(\C#N)C(=O)Nc3c(C)cccc3Cl)o2)cc1 | 4 | 3 | 1 | 4 | 2
CCOC(=O)CN1C(=O)C(=O)N(Cc2c(Cl)cccc2Cl)C1=O | 5 | 25 | -1 | 14 | 1
COc1ccccc1C(C)NS(=O)(=O)c1cccs1 (configuration not stated) | 0 | -7 | 0 | -9 | -3
SMILES | D1 ag | TRHR PAM | TRHR ag | D1 antag | D1 potentiator
O=C(Cn1nnc2ccccc2c1=O)NC1CCCCC1 | 2 | 2 | 0 | -43* | 4
Cc1cc(/C=C2\SC(=S)NC2=O)c(C)n1-c1cccc(O)c1 | 34* | -4 | 4 | 1 | -1
CCN(CC)c1nc(C)c(C(=S)Nc2cc([N+](=O)[O-])ccc2Cl)s1 | 39* | 2 | 4 | -3 | -4
O=C(Nc1nc2ccccc2s1)c1cccc(S(=O)(=O)N2CCc3ccccc32)c1 | 4 | 11 | 0 | -25 | -2
Cc1cc2[nH]c(=O)cc(-c3ccccc3)n2n1 | 3 | -8 | 0 | -5 | 4
COc1ccc(-c2cc3nc(C)cc(N)n3n2)cc1 | 1 | 30* | 0 | -5 | -3
